Source: PubChem (several laboratories)
V-ATPase pH: regulators of yeast V-ATPase proton transport | S. cerevisiae, pHLuorin cytosolic pH fluorescence | response, % at 10 µM | 0.37% of 350,000 active; in the data active = response mostly above about 7.3%, no sharp cut-off; inactive = mostly below about 5.4%; also: actives read high
tim23-1 inh: growth inhibitors of tim23-1 mutant yeast. S. cerevisiae tim23-1 growth, BacTiter-Glo luminescence, 24 h. inhibition, % at 20 µM. 1.3% of 330,000 active. AID 463212;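 active = growth inhibition of the mutant yeast at or above 50%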;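 also: temperature-sensitive mutant grown at 25 °C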
PfHsp90 yeast 2: inhibits growth of yeast expressing Plasmodium falciparum Hsp90 | 0.32% of 310,000 active | S. cerevisiae expressing PfHsp90, BacTiter-Glo ATP, 48 h; yeast lacking PDR1 and PDR3 efflux regulators | inhibition, % at 9.4 µM | AID 504621;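 active = every replicate shows inhibition above about 80%, whatever the replicate mean, limit read from the data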
tim10-1 inh: inhibits growth of tim10-1 mutant yeast; AID 463190; 2.2% of 330,000 active; inhibition, % at 20 µM; S. cerevisiae tim10-1 ts strain growth, BacTiter-Glo, 24 h;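 active = inhibition of at least 40%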;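 also: mutant grown at 25 °C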
TIM10 inh: TIM10 yeast growth inhibition; inhibition, % at 10 µM; S. cerevisiae TIM10 strain growth, BacTiter-Glo luminescence, 24 h; 1.4% of 330,000 active; AID 463195;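 active = inhibition of 40% or more at the single tested concentration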;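 also: wild-type TIM10 isogenic control strain grown at permissive 25 °C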
VATPase regulator: modulates yeast V-ATPase proton transport; response, % at 10 µM; 2% of 980 active; AID 602197; S. cerevisiae pHLuorin cytosolic pH; shares compounds with V-ATPase pH; in the data active = response above about 24%
Of the large screens only hits and unclear results are named; the others gave an inactive call (follow-up assays come after a bar, where shown). Sampled rows, rich in hits. Any-hit rate of the full collection: about 3.7%.

NS(=O)(=O)c1ccc(NN=C2CCN(Cc3ccccc3)CC2)c([N+](=O)[O-])c1	V-ATPase pH 16 | VATPase regulator inactive
CCC1(CC)NC(=O)N(CC(=O)Nc2ccc(C)cc2C)C1=O	none
Cc1ncsc1CCOC(=O)c1ccc([N+](=O)[O-])cc1	V-ATPase pH 45 | VATPase regulator inactive
CC(C)Sc1nc2c(c(=O)n(C)c(=O)n2C)n1Cc1ccc(Cl)cc1	none
CCOC(=O)Cc1nc2ccccc2[nH]1	none | VATPase regulator inactive
O=C(/C=C1\NC2(CCCC2)Cc2ccccc21)C(=O)N/N=C/c1ccccc1O	none
C/C(=N/NC(=O)CN1CCN(Cc2ccccc2Cl)CC1)c1cccs1	none (no result: PfHsp90 yeast 2)
CCOC(=O)CSc1nnc(-c2ccccc2)o1	none | VATPase regulator inactive
CC(C)(C)OC(=O)NCC(=O)NNC(=O)C(C(=O)OCc1ccccc1)c1ccccc1 (stereo not given)	V-ATPase pH 8.8 | VATPase regulator inactive
COc1ccc(CNS(=O)(=O)c2ccc(C3CNC(=O)C3)cc2)cc1 (stereo not given)	V-ATPase pH 12 | VATPase regulator inactive
CCOC(=O)CSCC(=O)Nc1c(C(=O)C2CC2)oc2ccccc12	V-ATPase pH 7.5 | VATPase regulator inactive
O=C(Nc1cccc(Cl)c1Cl)c1ccccc1OCC(=O)N1CCOCC1	V-ATPase pH 11 | VATPase regulator inactive
CCOC(=O)c1cn2nc(SCc3ccccc3)nc2nc1C	none
Cc1ccc(S(=O)(=O)N2CCC(C(=O)N/N=C/c3cccn3C)CC2)cc1	V-ATPase pH 11 (no result: PfHsp90 yeast 2) | VATPase regulator inactive
Cc1nn(CC2CC2)c(=O)n1-c1ccc(Cl)cc1	none | VATPase regulator inactive
CN(CC(=O)Nc1cc(S(=O)(=O)N2CCOCC2)ccc1Cl)C1CCS(=O)(=O)C1 (stereo not given)	V-ATPase pH 7.6 | VATPase regulator inactive
COc1ccc(N2C(=O)CC(Sc3ncn[nH]3)C2=O)c(OC)c1 (stereo not given)	none
COC(C[C@@H](O)C[C@H](O)COCc1ccccc1)OC	V-ATPase pH 31 | VATPase regulator inactive
CCCCC1(C)NC(=O)N(CC(=O)N2CCc3ccccc32)C1=O (stereo not given)	none
Cc1onc(-c2ccccc2)c1C(=O)NC1CCCCC1C (stereo not given)	V-ATPase pH 9.2 (no result: tim23-1 inh, PfHsp90 yeast 2, tim10-1 inh, TIM10 inh) | VATPase regulator inactive
Cc1ccc(C(=O)NCC(=O)OCC(=O)N(CC(C)C)c2c(N)n(Cc3ccccc3)c(=O)[nH]c2=O)s1	none (no result: tim23-1 inh, PfHsp90 yeast 2, tim10-1 inh, TIM10 inh)
Cc1ccccc1OCC(=O)NNC(=O)Cc1ccc(S(=O)(=O)N2CCOCC2)s1	V-ATPase pH 18 | VATPase regulator inactive
O=[N+]([O-])c1ccccc1/C=C/C=N/n1c(-c2ccccc2F)n[nH]c1=S	none
Cc1ccnn1CC(=O)N/N=C/c1cn[nH]c1-c1ccc(F)cc1	none
COc1ccc(C(=O)OCC(=O)N2c3ccccc3CC2C)cc1S(=O)(=O)N1CCOCC1 (stereo not given)	none (no result: tim23-1 inh, PfHsp90 yeast 2, tim10-1 inh, TIM10 inh)
CC(C)C(NC(=O)CNC(=O)OC(C)(C)C)C(=O)NCc1ccccc1 (stereo not given)	none (no result: V-ATPase pH, PfHsp90 yeast 2)
CCOC(=O)c1sc(=NC(=O)c2ccc(F)cc2)n(C)c1C	none
Cc1cc(C)n2nc(SCc3ccc(F)cc3Cl)nc2n1	none
CCOC(=O)NCc1ccc2[nH]c(C)cc2c1	V-ATPase pH 11 | VATPase regulator inactive
O=C(O)c1ccc(N2C(=O)c3[nH]nc(-c4ccccc4)c3C2c2ccccc2)cc1 (stereo not given)	none
CN(C)/C=N/c1sc2c(c1C#N)CCCC2	V-ATPase pH 11 | VATPase regulator inactive
COc1cccc(-n2c(CCn3nc(C)c([N+](=O)[O-])c3C)n[nH]c2=S)c1	V-ATPase pH 9.7 | VATPase regulator inactive
Cc1ccc(NC(=O)NC(=O)N(C(C)C)S(=O)(=O)c2ccc(C)cc2)cc1	none
CCOc1ccc(CCNC(=O)COC(=O)c2ccc(S(C)(=O)=O)cc2)cc1OCC	V-ATPase pH 15 | VATPase regulator inactive
Cc1ccccc1Nc1nc(N)nc(COC(=O)[C@@H](NC(=O)c2ccccc2Cl)C(C)C)n1	none (no result: PfHsp90 yeast 2)
O=C(NCCN1C(=O)S/C(=C\c2ccc(Cl)cc2)C1=O)c1ccc(F)c(S(=O)(=O)N2CCOCC2)c1	V-ATPase pH 9.5 | VATPase regulator inactive
O=C(NCC(c1cccs1)N1CCOCC1)c1cccc([N+](=O)[O-])c1 (stereo not given)	V-ATPase pH 53 | VATPase regulator inactive
CCC(C)C(CO)NCCCn1cnc2c(SC)ncnc21 (stereo not given)	none (no result: tim23-1 inh, PfHsp90 yeast 2, tim10-1 inh, TIM10 inh)
COc1cc(NC(=S)Nc2ccc(Br)cc2Cl)c(OC)cc1Cl	none
Cc1cccc2sc(N(CCCN(C)C)C(=O)c3ccc(Cl)s3)nc12	V-ATPase pH 11 | VATPase regulator inactive
O=C(COC(=O)CCC(=O)c1ccc(F)cc1)NCCc1ccccc1	none | VATPase regulator inactive
Clc1cccc(CSC2=NCCCN2)c1	none (no result: PfHsp90 yeast 2) | VATPase regulator inactive
COc1cc(OC)c(C(=O)OCC(=O)Nc2nnc(-c3ccccc3)o2)cc1OC	V-ATPase pH 12 | VATPase regulator inactive
NS(=O)(=O)c1cccc(NC(=O)CSc2nnc(-c3ccccc3)o2)c1	none | VATPase regulator inactive
Cc1nn(Cc2c(F)c(F)c(F)c(F)c2F)c(C)c1NC(=O)c1ccc(COc2ccccc2Cl)cc1	V-ATPase pH 16 (no result: tim23-1 inh, tim10-1 inh, TIM10 inh) | VATPase regulator inactive
Cc1cc(OCC(=O)OCC(=O)N(C)C2CCS(=O)(=O)C2)ccc1Cl (stereo not given)	none
COc1ccccc1C(CNC(=O)c1ccc(OCc2c(C)noc2C)cc1)N1CCCC1 (stereo not given)	none
O=C(Nc1ccccc1)c1ccc2c(c1)CCN2S(=O)(=O)c1ccccc1	none
O=C(CNC(=O)c1ccccc1)NCCCSc1ccccc1	none
O=C1C(=O)N(CCS(=O)(=O)c2ccccc2)c2ccc(Cl)cc21	none
CCn1c(SCC(=O)NC2CCCC2)nnc1-c1c[nH]c2ccccc12	V-ATPase pH 13 | VATPase regulator inactive
C[C@@H]1C=C[C@](Cc2ccccc2)(C(=O)NCC2CC2)N1C(=O)c1ccccc1	V-ATPase pH 11 | VATPase regulator inactive
CCn1nnc(NC(=O)c2ccc(-c3ccc(Cl)cc3)o2)n1	V-ATPase pH 7.1 | VATPase regulator inactive
Cc1cc(C)c(NC(=O)CSc2nc3ccc(N4C(=O)c5ccccc5C4=O)cc3s2)c(C)c1	V-ATPase pH 9.0 | VATPase regulator inactive
CCOc1cc(/C=C/C(=O)c2ccc3c(c2)OCCO3)ccc1OCC(=O)N(C)C	V-ATPase pH 15 | VATPase regulator inactive
COc1ccc(N(CC(=O)NCCC2=CCCCC2)S(=O)(=O)c2ccccc2)cc1OC	V-ATPase pH 14 | VATPase regulator inactive
Cc1nc(-c2ccc(S(=O)(=O)Nc3ccccc3C)cc2)co1	none
CCOC(=O)c1nc2ccccc2c(C)c1C	none | VATPase regulator inactive
O=C1C2C3C=CC(CC3)C2C(=O)N1/N=C/c1c(O)ccc2ccccc12 (stereo not given)	V-ATPase pH 7.5 | VATPase regulator inactive
Cc1ccc(NC(=O)CSc2nnc(Cc3ccccc3)c(=O)[nH]2)c(C)c1	V-ATPase pH 11 | VATPase regulator inactive
